According to PubChem BioAssay (EPA / NIEHS):
Where “and” joins values, the source holds several entries; their conditions need not be identical. Identical values can stand only once. Results filed as inconclusive are left out. Some compounds were tested as several samples or in several runs, with calls that do not always agree. Calls of active or inactive are those of the source. The calls were made as follows: active = hit-call score of the fitted dose curve at least 0.9, where 1 is the maximum; inconclusive = response in the unintended direction; inactive = score below 0.9.

Legend:
[1] = ATG_XTT_Cytotoxicity: Cytotoxicity Assessment in the Attagene TRANS-FACTORIAL HepG2 Assay (AID 2283584)
Outline: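 HepG2 cells transiently transfected with GAL4-UAS multiple reporter units, dosed 24 h; cytotoxicity read by XTT as loss of signal versus DMSO baseline.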

[2] = biological target: Cellular tumor antigen p53 (Homo sapiens) (UniProt P04637); experiment: TOX21_p53_BLA_p2_ratio: Tox21 HCT-116 p53 Agonism Beta-lactamase Assay, Ratio, Phase 2 (AID 2283592)
Sequence of Cellular tumor antigen p53 (Homo sapiens) (P04637 whole entry, looked up): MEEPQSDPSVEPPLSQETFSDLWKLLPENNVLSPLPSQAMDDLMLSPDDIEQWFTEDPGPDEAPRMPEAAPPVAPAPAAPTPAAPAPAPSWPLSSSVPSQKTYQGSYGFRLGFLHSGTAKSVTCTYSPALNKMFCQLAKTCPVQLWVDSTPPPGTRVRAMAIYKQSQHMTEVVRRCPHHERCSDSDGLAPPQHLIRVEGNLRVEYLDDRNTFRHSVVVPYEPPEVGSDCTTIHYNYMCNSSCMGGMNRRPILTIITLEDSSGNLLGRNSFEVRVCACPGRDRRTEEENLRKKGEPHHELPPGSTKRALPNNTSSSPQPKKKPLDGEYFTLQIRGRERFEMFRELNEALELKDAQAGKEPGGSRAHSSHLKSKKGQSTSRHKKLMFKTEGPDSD
Outline: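 HCT-116 cells with p53-responsive beta-lactamase reporter, 4000 cells/well, preincubated 5 h, then compound in DMSO (217-fold dilution) for 16 h at 37C. CCF4-AM substrate 2 h at room temperature; 460/530 nm emission ratio fitted upward versus DMSO.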

[3] = biological target: Cellular tumor antigen p53 (Homo sapiens) (UniProt P04637); experiment: TOX21_p53_BLA_p5_ratio: Tox21 HCT-116 p53 Agonism Beta-lactamase Assay, Ratio, Phase 5 (AID 2283599)
Outline: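 HCT-116 cells carrying a p53-inducible beta-lactamase reporter were seeded at 4000 cells/well and dosed after 5 h with compound in DMSO (217-fold dilution). After 16 h at 37C, CCF4-AM substrate was added for 2 h, and the 460/530 nm emission ratio was scored as gain-of-signal versus DMSO.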

[4] = biological target: Cellular tumor antigen p53 (Homo sapiens) (UniProt P04637); experiment: TOX21_p53_BLA_p4_ratio: Tox21 HCT-116 p53 Agonism Beta-lactamase Assay, Ratio, Phase 4 (AID 2283601)
Outline: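 HCT116 cells carrying an inducible beta-lactamase reporter were plated at 4000 cells/well, rested 5 h, then exposed to compounds in DMSO (217-fold dilution) for 16 h at 37C. CCF4-AM substrate was loaded 2 h at room temperature; 460/530 nm emission ratio scored gain-of-signal versus DMSO.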

[5] = TOX21_p53_BLA_p5_viability: Viability Assessment in the Tox21 HCT-116 p53 Agonism Beta-lactamase Assay, Phase 5 (AID 2283600)
Outline: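 HCT-116 p53 beta-lactamase reporter cells, 4000/well, were exposed to compound (pin transfer, 217-fold dilution) for 16 hours at 37C. Cellular ATP was read by CellTiter-Glo luminescence after 30 min at room temperature.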

[6] = TOX21_p53_BLA_p2_viability: Viability Assessment in the Tox21 HCT-116 p53 Agonism Beta-lactamase Assay, Phase 2 (AID 2283591);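 also: compound exposure lasted 16 h at 37 °C; actives lower the ATP signal meaning cytotoxicity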
Outline: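 HCT-116 p53-bla cells (4000/well) rested 5 h at 37C, then received compounds in DMSO (217-fold dilution) for 16 h at 37C, 5% CO2. After the CCF4 read, CellTiter-Glo was added; ATP luminescence was read after 30 min at room temperature.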

[7] = TOX21_p53_BLA_p3_viability: Viability Assessment in the Tox21 HCT-116 p53 Agonism Beta-lactamase Assay, Phase 3 (AID 2283593);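 also: cells exposed to compound for 16 h before reading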
Outline: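 HCT-116 cells (4000/well) rested 5 h at 37C, then got DMSO compounds by pin tool (217-fold dilution) for 16 h at 37C, 5% CO2. After the bla read, CellTiter-Glo was added and luminescence read at 30 min, room temperature.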

[8] = biological target: Cellular tumor antigen p53 (Homo sapiens) (UniProt P04637); experiment: TOX21_p53_BLA_p3_ratio: Tox21 HCT-116 p53 Agonism Beta-lactamase Assay, Ratio, Phase 3 (AID 2283596)
Outline: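 HCT116 p53-bla cells (4000/well) given compound in DMSO (217-fold dilution) after 5 h, incubated 16 h at 37C. CCF4-AM substrate 2 h at room temperature; 460/530 nm emission ratio, gain fitted against DMSO.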

[9] = TOX21_p53_BLA_p4_viability: Viability Assessment in the Tox21 HCT-116 p53 Agonism Beta-lactamase Assay, Phase 4 (AID 2283597);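 also: hits lower the luminescence signal meaning cytotoxicity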
Outline: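 HCT-116 p53-bla cells, 4000/well, dosed after 5 h attachment and incubated 16 h at 37 °C, 5% CO2. Viability from CellTiter-Glo ATP luminescence after 30 min at room temperature, taken after the beta-lactamase read; loss of signal indicates cytotoxicity.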

Measured: AC50

CC[N+](C)(CC)CC
inactive: [1] | [2] | [3] | [4]

C[C@@H]1CCN(C(=O)[C@H](CCCN=C(N)N)NS(=O)(=O)c2cccc3c2NC[C@H](C)C3)[C@@H](C(=O)O)C1
inactive: [1] | [2] | [3] | [5] | [4]

CC(=O)C1(C)CC2=C(CCCC2(C)C)CC1C (configuration not stated)
inactive: [6] | [2] | [7] | [8] | [9] | [3] | [5] | [4]

N[C@@H](Cc1cc(I)c(Oc2cc(I)c(O)c(I)c2)c(I)c1)C(=O)O
active: [2] 43.6 µM | [9] 37 µM | [3] 39.3 µM | [4] 39.8 µM
inactive: [6] | [2] | [7] | [9] | [5] | [4]

CCC1(C)NC(=O)NC1=O (configuration not stated)
inactive: [6] | [2] | [7]

Nc1ccc2c(O)cc(S(=O)(=O)O)cc2c1
active: [2] 23.1 µM and 18.3 µM | [8] 12.9 µM | [3] 33.1 µM and 21.3 µM | [4] 46.1 µM and 16 µM
inactive: [6] | [7] | [8] | [9] | [5]

O=C(O)c1cccnc1C(=O)O
inactive: [1] | [3] | [5]

CC(C)(CO)[C@@H](O)C(=O)NCCC(=O)O
inactive: [1] | [2] | [8] | [3] | [4]

Cc1ccc(N)c(S(=O)(=O)O)c1
inactive: [1] | [7] | [8] | [3] | [5] | [4]

Nc1ccc(NCCO)c([N+](=O)[O-])c1
inactive: [1] | [2] | [9] | [3] | [4]

CC(C)Nc1nc(N)nc(Cl)n1
inactive: [1] | [4]

OCCOCCN1CCN(C2=Nc3ccccc3Sc3ccccc32)CC1
inactive: [6] | [2] | [7] | [8] | [9] | [3] | [5] | [4]

COCCc1ccc(OCC(O)CNC(C)C)cc1 (configuration not stated)
inactive: [1] | [2] | [8] | [3] | [4]

CCc1ccc(O)c(OC)c1
inactive: [1] | [7] | [3]

CCCC(=O)OCCc1ccccc1
inactive: [1] | [8] | [3] | [4]

CN(C)CCOc1ccc(/C(=C(/CCCl)c2ccccc2)c2ccccc2)cc1
inactive: [6] | [2] | [7] | [8] | [3] | [5]
active: [6] 58.1 µM | [2] 74.9 µM | [7] 66.3 µM | [9] 49.8 µM and 37 µM | [3] 74 µM | [5] 59.8 µM | [4] 72.9 µM and 39 µM

N#Cc1ccc(CC(=O)c2cccc(C(F)(F)F)c2)cc1
inactive: [1] | [8] | [3] | [5] | [4]

O=C(O)c1cc(C(=O)O)cc([N+](=O)[O-])c1
inactive: [1] | [4]

O=C(O)CCCCCCCCCCCC(=O)O
inactive: [6] | [2] | [7] | [8] | [9] | [3] | [5]

COS(=O)(=O)O
inactive: [1] | [5] | [4]

O=C(O)COCC(=O)O
inactive: [1] | [2] | [5] | [4]

CCCSc1ccc2nc(NC(=O)OC)[nH]c2c1
inactive: [6] | [7] | [9] | [5]
active: [2] 336 nM and 247 nM | [8] 394 nM and 199 nM | [3] 373 nM and 193 nM | [4] 339 nM and 175 nM

C=CC(=O)OCCC#N
inactive: [1] | [7] | [3] | [5] | [4]

C=CCCCCCCCCCC
inactive: [6] | [2] | [7] | [8] | [9] | [3] | [5] | [4]

CCCCCCCCCCCCCC(=O)OCC(O)CO (configuration not stated)
inactive: [1] | [2] | [3] | [5]

C1CCOC1
inactive: [1] | [7] | [4]

Cc1c(C2(c3cc(Br)c(O)c(Br)c3C)OS(=O)(=O)c3ccccc32)cc(Br)c(O)c1Br
active: [7] 37.1 µM | [9] 28.4 µM
inactive: [1] | [8] | [5] | [4]

O=C(CC(=O)c1ccccc1)c1ccccc1
inactive: [6] | [2] | [7] | [8] | [9] | [3] | [5] | [4]

CC1=NN(c2ccc(S(=O)(=O)O)cc2)C(=O)C1
inactive: [1] | [2] | [3] | [5]

CCCCCCC(CO)CCCC (configuration not stated)
inactive: [1] | [2] | [3] | [4]

C[C@H](CCC(=O)NCC(=O)O)[C@H]1CC[C@H]2[C@@H]3[C@H](O)C[C@@H]4C[C@H](O)CC[C@]4(C)[C@H]3C[C@H](O)[C@]12C
inactive: [1] | [8] | [9] | [3] | [5] | [4]

CS(=O)(=O)c1ccc(C2=C(c3ccccc3)C(=O)OC2)cc1
inactive: [1] | [5] | [4]

CCc1ccc(O)cc1
inactive: [6] | [2] | [7] | [8] | [9] | [3] | [5]

CC1=CC[C@@]23C[C@@H]1C(C)(C)[C@@H]2CC[C@H]3C
inactive: [1] | [5]

Nc1c(Cl)cc(Cl)cc1[N+](=O)[O-]
inactive: [6] | [2] | [9] | [5] | [4]

C=C(C)C(=O)OCCOCCOCCOCCOC(=O)C(=C)C
inactive: [6] | [2] | [7] | [8] | [9] | [5] | [4]

CCOC(=O)c1ccc(N)cc1
inactive: [6] | [2] | [7] | [8] | [3] | [4]

CCC(C)S (configuration not stated)
inactive: [6] | [2] | [7] | [3] | [5]

CCCCCCCCCCCC(=O)OC[C@@H](O)[C@H]1OC[C@H](O)[C@H]1O
inactive: [6] | [2] | [7] | [3] | [5] | [4]

CCCCCCOC(=O)CCC
inactive: [6] | [2] | [7] | [8] | [9] | [3] | [4]

CCCN(CCC)S(=O)(=O)c1ccc(C(=O)O)cc1
inactive: [6] | [2] | [7] | [8] | [9] | [3] | [5] | [4]

COCCOCCOCCO
inactive: [6] | [2] | [7] | [8] | [3] | [5] | [4]

COc1ccc(N=Nc2cc(C)c(N=Nc3ccc(S(=O)(=O)O)cc3)cc2OC)cc1
inactive: [6] | [7] | [8] | [9] | [3] | [5] | [4]

COC(C)(C)CCCC(C)CC=O (configuration not stated)
inactive: [6] | [2] | [8] | [3] | [5] | [4]

NCC1CCCC(CN)C1 (configuration not stated)
inactive: [6] | [2] | [8] | [3] | [5] | [4]

IC(I)I
inactive: [6] | [2] | [7] | [8] | [9] | [3] | [5] | [4]

CCCCCCCCCCCCCCCC(=O)OC/C=C(C)/C=C/C=C(C)/C=C/C1=C(C)CCCC1(C)C
inactive: [6] | [7] | [8] | [5] | [4]

CCc1ncc(C)[nH]1
inactive: [6] | [9] | [3] | [5] | [4]

CCc1cc(Cc2cc(CC)cc(C(C)(C)C)c2O)c(O)c(C(C)(C)C)c1
active: [6] 4.87 µM | [2] 14.9 µM | [7] 16.1 µM | [9] 5.48 µM | [3] 29.3 µM | [5] 20.1 µM | [4] 10.8 µM

CC(Oc1cc(Cl)ccc1Cl)C(=O)O (configuration not stated)
inactive: [6] | [2] | [7] | [5]

CN1CCOCC1
inactive: [6] | [2] | [8] | [3] | [5] | [4]

CCCCCCCCC=CCCCCCCCC1=NCCN1CCO
inactive: [2] | [3] | [5]
active: [6] 46.1 µM | [7] 77.4 µM | [8] 87.1 µM | [9] 86.4 µM | [4] 87.8 µM

C1=CC2C3C=CC(C3)C2C1 (configuration not stated)
inactive: [6] | [2] | [7] | [8] | [9] | [3] | [5] | [4]

CC(=O)c1c(C)c([N+](=O)[O-])c(C(C)(C)C)c([N+](=O)[O-])c1C
inactive: [6] | [2] | [7] | [9] | [3] | [5] | [4]

CCCC(=O)c1ccccc1
inactive: [6] | [2] | [7] | [8] | [9] | [3] | [4]

COC(=O)Nc1ccc(Cl)c(Cl)c1
inactive: [6] | [2] | [7] | [8] | [9] | [3] | [5] | [4]

CC(C)C(OC(=O)c1ccccc1)C(C)(C)COC(=O)c1ccccc1 (configuration not stated)
inactive: [6] | [2] | [7] | [9] | [3] | [5]

CN(C)C(=S)SC(=S)N(C)C
inactive: [6] | [2] | [7] | [8] | [9] | [3] | [4]

CC1(C)O[C@@H]2[C@@H](CO[C@@]3(COS(N)(=O)=O)OC(C)(C)O[C@@H]23)O1
inactive: [6] | [2] | [7] | [8] | [9] | [5] | [4]

CCCCCCCCc1ccc(S(=O)(=O)O)cc1
inactive: [6] | [2] | [7] | [8] | [3] | [5] | [4]
active: [9] 33.7 µM

O=C(Nc1ccc2c(c1)Cc1ccccc1-2)C(F)(F)F
inactive: [6] | [2] | [7] | [8] | [9] | [3] | [5] | [4]

CC(=O)CC(=O)Nc1ccc(C)cc1C
inactive: [6] | [2] | [7] | [8] | [9] | [5]
